The source made the active and inactive calls. The calls were made as follows: active = hit-call score of the fitted dose curve at least 0.9, where 1 is the maximum; inactive = score below 0.9.

The assay in a line: ATG_CRE_CIS: Attagene CIS-FACTORIAL HepG2 Assay for human cAMP Responsive Element (CRE) binding protein 3 (AID 2282926). The settings on record: HepG2 CRE cis-reporter, Attagene multiplexed mRNA; actives raise or lower the signal. As to the method: ATG_CIS is a cell-based, multiplexed-readout assay that uses HepG2, a human liver cell line, with measurements taken at 24 hours after chemical dosing in a 24-well plate.ATG_CRE_CIS is one of 52 assay component(s) measured or calculated from the ATG_CIS assay. It is designed to make measurements of mRNA induction, a form of inducible reporter, as detected with fluorescence intensity signals by Reverse transcription polymerase chain reaction (RT-PCR) and Capillary electrophoresis technology.Data from the assay component ATG_CRE_CIS was analyzed into 1 assay endpoint. This assay endpoint, ATG_CRE_CIS, was analyzed with bidirectional fitting relative to DMSO as the negative control and baseline of activity. Using a type of inducible reporter, measures of mRNA for gain or loss-of-signal activity can be used to understand the reporter gene at the transcription factor-level as they relate to the gene CREB3. Furthermore, this assay endpoint can be referred to as a primary readout, because this assay has produced multiple assay endpoints where this one serves a reporter gene function. To generalize the intended target to other relatable targets, this assay endpoint is annotated to the dna binding intended target family, where the subfamily is basic leucine zipper.
Human liver HepG2 cells are transiently transfected with multiple reporter transcription units (MRTUs) in 6-well plates using FuGene 6 reagent (Roche; 3 ml FuGene/1 mg DNA). The MRTU constructs are regulated by a cis-regulating element (promoter). […] A major difference between the CIS and TRANS system is that in CIS activities of endogenous TFs are measured, whereas the TRANS assay evaluates changes in activities of exogenous, chimeric NR-Gal4 proteins. […] At the end of 24 hour incubation, total RNA was isolated using TriZol reagent (Invitrogen). The isolated RNA is then reverse-transcribed using oligo(dT) primer and Mo-MLV reverse transcriptase (Invitrogen) with DNAse I (Ambion) treatment for 30 min. The one-tenth of the produced cDNA was amplified by PCR using Taq DNA polymerase (Invitrogen) and two reporter sequence-specific primers. The PCR products were fluorescently labeled by primer extension with 6-arboxyfluorescein (6-FAM) 5'-labeled reporter sequence-specific primer (2 min at 95 C, 20 s at 68 C and 10 min at 72 C) and these products were digested with 5U of HpaI (New England Biolabs) for 2h at 37 C. The fragments were purified using Qiaquick PCR columns (Qiagen), analyzed on an ABI 3130xL genetic analyzer (Applied Biosystems) with peak positions identified by using a set of X-rhodamine (ROX)-labeled MapMarker1000 molecular weight standards (BioVentures). The raw capillary electrophoresis data was processed using Attagraph software (Attagene).
`O=C1CCCN1CCO`: the compound was classed as inactive.

Take `CC[C@H]1OC(=O)[C@H](C)[C@@H](O[C@H]2C[C@@](C)(OC)[C@@H](O)[C@H](C)O2)[C@H](C)[C@@H](O[C@@H]2O[C@H](C)C[C@H](N(C)C)[C@H]2O)[C@](C)(O)C[C@@H](C)C(=NOCOCCOC)[C@H](C)[C@@H](O)[C@]1(C)O`: the result was inactive.

For the compound `CCC(C)OC(=O)c1ccc(O)cc1` (stereo not given), the outcome was inactive.

In the case of `CCCCC(CC)COC(=O)c1ccccc1O` (stereo not given), the call was inactive.

Consider `CCCCC/C=C\CCC=O`, for which the call was inactive.

In the case of `CC(=O)Oc1ccc(C)cc1`, the compound was called inactive.

For the compound `CCCCCCCCC(=O)OCC`, the result was inactive.

Consider `Cn1c([N+](=O)[O-])cnc1COC(N)=O`, for which the compound was called inactive.

With `Cc1ccc(N)c([N+](=O)[O-])c1`, the compound was classed as inactive.

Take `CC1OC1C1CCC2(C)OC2C1` (stereo not given): the result was inactive.

Take `O=C(Nc1cccc(C(F)(F)F)c1)c1cc(Br)cc(Br)c1O`: the AC50 (in general, the concentration giving half of the maximal activity seen) was 100 µM (active).

Take `Nc1ccc(-c2ccc(F)cc2)cc1`: the outcome was inactive.

Regarding `C[C@]12C=CC(=O)C=C1CC[C@@H]1[C@@H]2[C@@H](O)C[C@@]2(C)[C@H]1CC[C@]2(O)C(=O)CO`, the result was inactive.

Take `C=C(C)c1cccc(C(C)(C)N=C=O)c1`: the result was inactive.

With `O=C1CCCC1`, the compound was called inactive.

Turning to `O=c1c2ccccc2nnn1CCl`, the compound was classed as inactive.

As to `CC=CC(=O)N(CC)c1ccccc1C`, the call was inactive.

Consider `CO[Si](OC)(OC)c1ccccc1`, for which the outcome was inactive.

Regarding `C=C[Si](OC(C)=O)(OC(C)=O)OC(C)=O`, the compound was called inactive.

As for `C[C@]12CCC(=O)C=C1CC[C@@H]1[C@@H]2C(=O)C[C@@]2(C)[C@H]1CC[C@]2(O)C(=O)CO`, the outcome was inactive.

Turning to `CC1=NC(C)OC1C` (stereo not given), the compound was classed as inactive.

For `c1ccc(-c2ccccn2)nc1`, the compound was classed as inactive.

With `O=c1[nH]nc(-c2ccc([N+](=O)[O-])o2)o1`, the compound was classed as inactive.

As for `C1CN(SSN2CCOCC2)CCO1`, the outcome was inactive.

`OCCc1ccncc1`: the call was inactive.

On to `O=C(O)CC(C(=O)O)C(CC(=O)O)C(=O)O` (stereo not given), for which the compound was called inactive.

For the compound `N=c1ccn2c(n1)O[C@H]1[C@H](O)[C@@H](CO)O[C@H]12`, the compound was classed as inactive.

For `C=CCOCC(O)CCl` (stereo not given), the result was inactive.

For the compound `CCC(C)(C)C1CCCCC1OC(C)=O` (stereo not given), the call was inactive.

Regarding `COc1cc(C)ccc1C(C)C`, the call was inactive.

For `CCc1c(C(=O)O)c(=O)cnn1-c1ccc(Cl)cc1`, the result was inactive.

In the case of `O=C1CCCC(=O)O1`, the outcome was inactive.

Regarding `CCOC(=O)N1CCC(=C2c3ccc(Cl)cc3CCc3cccnc32)CC1`, the compound was classed as inactive.

As to `O=C(Oc1ccccc1)c1ccc2ccccc2c1O`, the call was inactive.

Consider `O=C1CCCCCN1SSN1CCCCCC1=O`, for which the AC50 was 147 µM (active).

In the case of `COc1ccc2nc(N)sc2c1`, the compound was classed as inactive.

For the compound `NNC(=O)c1cccc(C(=O)NN)c1`, the outcome was inactive.

Regarding `O=C1CC2CC1C1CCCC21` (stereo not given), the call was inactive.

With `SCCc1cnccn1`, the compound was called inactive.

As for `CC(C)c1ccc2c(c1)CC[C@H]1[C@](C)(CN)CCC[C@]21C`, the compound was classed as inactive.

These data come from PubChem BioAssay (EPA / NIEHS).
